Test [1] in a line: qHTS for Inhibitors of the Functional Ribonucleoprotein Complex (vRNP) of Lassa (LASV) Arenavirus: LASV Primary Screen - GLuc reporter signal (AID 1347082; calls by dose curve; tested in HEK293 reporter line; also: series mostly up to about 57 µM; nearly all actives have a fitted effect of over 60% in size). Background: qHTS replaces the single test concentration by a dilution series.
A short description of test [2]: qHTS for Inhibitors of the Functional Ribonucleoprotein Complex (vRNP) of Lassa (LASV) Arenavirus: Viability assay - alamar blue signal for LASV Primary Screen (AID 1347083; calls by dose curve; tested in HEK293 reporter line; also: nearly all actives have a fitted effect of over 80% in size; also: potency is read from the fitted curve at half-maximal effect).
Test [3] addresses Nucleoprotein (Lymphocytic choriomeningitis virus (strain Armstrong)) (UniProt P09992). Nature of the test: qHTS for Inhibitors of the Functional Ribonucleoprotein Complex (vRNP) of Lymphocytic Choriomeningitis Arenaviruses (LCMV): LCMV Primary Screen - GLuc reporter signal (AID 1347086; calls by dose curve; also: nearly all actives have a fitted effect of over 70% in size; also: potency is read from the fitted curve at half-maximal effect).
Test [4] can be described thus: qHTS for Inhibitors of the Functional Ribonucleoprotein Complex (vRNP) of Lymphocytic Choriomeningitis Arenaviruses (LCMV): Viability assay - alamar blue signal for LCMV Primary Screen (AID 1347085; calls by dose curve; tested in HEK293 reporter line; also: series mostly up to about 57 µM; nearly all actives have a fitted effect of over 80% in size).
The nature of test [5]: qHTS of pediatric cancer cell lines to identify multiple opportunities for drug repurposing: Primary screen for TC32 cells (AID 1347089). Also: nearly all actives have a fitted effect of over 60% in size. Put shortly: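 In the primary qHTS, MIPE compounds were tested at 11 concentrations (0.78 nM to 46 µM) and NPC compounds at 8 (0.59 nM to 46 µM) on TC32 cells for 48 h. CellTiter-Glo luminescence gave viability.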
Test [6] is described as follows: qHTS of pediatric cancer cell lines to identify multiple opportunities for drug repurposing: Primary screen for DAOY cells (AID 1347090). Also: nearly all actives have a fitted effect of over 55% in size. Also: potency is read from the fitted curve at half-maximal effect. The procedure, abridged:
(§1)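 Eight- or eleven-point concentration series, 48 h treatment at 37 degrees C in growth media; readout CellTiter-Glo luminescence. Potency and efficacy were taken from the concentration-response curves.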

A short description of test [7]: qHTS of pediatric cancer cell lines to identify multiple opportunities for drug repurposing: Primary screen for BT-37 cells (AID 1347094). Also: potency is read from the fitted curve at half-maximal effect. Put shortly:
(§2)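 Cells plated at 500-1,000/well in growth medium, compounds added after 5 h. MIPE tested at 11 points (from 0.78 nM), NPC at 8 points (from 0.59 nM). CellTiter-Glo luminescence after 48 h; concentration-response curves from primary screen.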

A short description of test [8]: qHTS of pediatric cancer cell lines to identify multiple opportunities for drug repurposing: Primary screen for U-2 OS cells (AID 1347096). Also: nearly all actives have a fitted effect of over 50% in size. The procedure, abridged: (§3)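 Cells (500-1,000/well) in growth media were settled 5 h at 37 degrees C, then given compounds for 48 h. Viability was read as CellTiter-Glo luminescence. Primary runs used MIPE at 11 points (0.78 nM-46 µM) and NPC at 8 points (0.59 nM-46 µM); follow-ups used 11 points.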

Test [9] can be described thus: qHTS of pediatric cancer cell lines to identify multiple opportunities for drug repurposing: Primary screen for SK-N-SH cells (AID 1347098). Also: nearly all actives have a fitted effect of over 65% in size. Also: potency is read from the fitted curve at half-maximal effect. The procedure, abridged: (§4)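 Cells (500-1,000/well) rested 5 h, then received compounds for 48 h; metabolically active cells were measured by CellTiter-Glo luminescence. Final concentrations spanned up to 46 µM (MIPE, 11-point) or 0.59 nM-46 µM (NPC, 8-point) in primary screens, 11-point in follow-ups.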

Test [10] can be described thus: qHTS of pediatric cancer cell lines to identify multiple opportunities for drug repurposing: Primary screen for LAN-5 cells (AID 1347100). Also: potency is read from the fitted curve at half-maximal effect. Put shortly:
as §3

Test [11] is described as follows: qHTS of pediatric cancer cell lines to identify multiple opportunities for drug repurposing: Primary screen for BT-12 cells (AID 1347101). Also: nearly all actives have a fitted effect of over 25% in size. Also: potency is read from the fitted curve at half-maximal effect. The procedure, abridged:
as §4

Test [12] in a line: qHTS of pediatric cancer cell lines to identify multiple opportunities for drug repurposing: Primary screen for Rh18 cells (AID 1347102). Also: nearly all actives have a fitted effect of over 65% in size. Also: potency is read from the fitted curve at half-maximal effect. Put shortly:
as §3

Test [13] can be described thus: qHTS of pediatric cancer cell lines to identify multiple opportunities for drug repurposing: Primary screen for SJ-GBM2 cells (AID 1347091). Also: potency is read from the fitted curve at half-maximal effect. Put shortly:
as §1

A short description of test [14]: qHTS of pediatric cancer cell lines to identify multiple opportunities for drug repurposing: Primary screen for NB-EBc1 cells (AID 1347095). Put shortly: as §2
The nature of test [15]: qHTS of pediatric cancer cell lines to identify multiple opportunities for drug repurposing: Primary screen for Saos-2 cells (AID 1347097). Also: nearly all actives have a fitted effect of over 40% in size. Also: potency is read from the fitted curve at half-maximal effect. The procedure, abridged:
as §2

Test [16] in a line: qHTS of pediatric cancer cell lines to identify multiple opportunities for drug repurposing: Primary screen for NB1643 cells (AID 1347099). Also: nearly all actives have a fitted effect of over 50% in size. Also: potency is read from the fitted curve at half-maximal effect. The procedure, abridged: as §2
The nature of test [17]: qHTS of pediatric cancer cell lines to identify multiple opportunities for drug repurposing: Primary screen for A673 cells (AID 1347092). Also: nearly all actives have a fitted effect of over 45% in size. Also: potency is read from the fitted curve at half-maximal effect. The procedure, abridged: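 48 h compound exposure, A673, 500-1,000 cells/well, 37 degrees C/5% CO2. MIPE: 11-point, 0.78 nM-46 µM; NPC: 8-point, 0.59 nM-46 µM (final). Readout CellTiter-Glo luminescence after 15 min RT.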
The nature of test [18]: qHTS of pediatric cancer cell lines to identify multiple opportunities for drug repurposing: Primary screen for SK-N-MC cells (AID 1347093). Also: potency is read from the fitted curve at half-maximal effect. Put shortly:
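Metabolically active cells were quantified by ATP-dependent luminescence (CellTiter-Glo, 15 min at room temperature) following 48 h treatment. Cells had been plated at 500-1,000 per well and settled for 5 h beforehand.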

Results filed as inconclusive are left out. Active and inactive are the calls of the source. Unless noted, calls follow the shape of the dose curve; as a rule, active = well fitted curve in the direction sought with a large enough effect; inconclusive = small, poorly fitted or top-dose-only effect, or another doubt; inactive = no such curve, though single readings can be large; an effect the other way counts as inactive or inconclusive.

Sequence of Nucleoprotein (Lymphocytic choriomeningitis virus (strain Armstrong)) (P09992 whole entry, looked up): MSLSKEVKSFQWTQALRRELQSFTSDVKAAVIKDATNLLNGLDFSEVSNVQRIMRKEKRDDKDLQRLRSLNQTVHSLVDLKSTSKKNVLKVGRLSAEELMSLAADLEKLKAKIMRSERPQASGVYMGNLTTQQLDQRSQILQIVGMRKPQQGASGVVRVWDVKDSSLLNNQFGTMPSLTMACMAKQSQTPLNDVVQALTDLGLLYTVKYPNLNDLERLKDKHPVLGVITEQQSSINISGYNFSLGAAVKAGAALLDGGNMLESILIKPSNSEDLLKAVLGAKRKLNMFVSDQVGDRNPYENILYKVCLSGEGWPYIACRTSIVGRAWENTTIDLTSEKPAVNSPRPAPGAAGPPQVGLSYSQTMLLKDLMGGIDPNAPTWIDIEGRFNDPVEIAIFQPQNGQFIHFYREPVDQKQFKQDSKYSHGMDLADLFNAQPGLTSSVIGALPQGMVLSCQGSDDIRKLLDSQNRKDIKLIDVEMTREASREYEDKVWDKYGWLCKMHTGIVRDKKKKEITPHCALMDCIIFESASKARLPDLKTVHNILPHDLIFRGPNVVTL

With `CC(=O)N(CC(=O)N(C)C)c1ccccc1`, the Potency result in test [1], in [2] and in test [3] was “inactive” each time.
`C[C@]12C=CC(=O)C=C1CC[C@@H]1[C@@H]2CC[C@@]2(C)[C@H]1CC[C@]2(C)O`: the Potency entry in [1], in test [2], in test [4], in test [3], in test [5] and in test [6] was “inactive” in each case. Further, the Potency result in [7], in [8], in [9], in [10], in test [11] and in test [12] was “inactive” in each case.
Take `CN(C)CCc1c[nH]c2ccc(O)cc12`: the Potency entry in test [1], in test [2], in test [4], in test [3], in [13] and in test [7] was “inactive” in each case. The Potency result in [14], in test [8], in test [15], in test [9], in [16] and in test [10] was “inactive” throughout. For the same molecule, the Potency result in [11] and in [12] was “inactive” each time.
For `COc1cc(N)c(Cl)cc1C(=O)NC1CCN(CCCOc2ccc(F)cc2)CC1OC` (centres undefined), the Potency result in test [1], in test [2] and in test [3] was “inactive” each time.
With `O=C(NC(=O)c1c(F)cccc1F)Nc1cc(Cl)c(OC(F)(F)C(F)C(F)(F)F)cc1Cl` (centres undefined), the Potency result in [1], in [2], in [4], in [3], in test [5] and in [6] was “inactive” throughout. Also, the Potency result in [17], in test [18], in test [14], in [15], in [9] and in [16] was “inactive” in each case. For the same molecule, the Potency entry in test [12] is “inactive”.
For the molecule `CN1CCC(=C2c3ccccc3CCc3cccnc32)CC1`, the Potency result in [1], in test [2] and in [3] was “inactive” in each case.
Turning to `Clc1ccc(CO/N=C(\Cn2ccnc2)c2ccc(Cl)cc2Cl)c(Cl)c1`, the Potency entry in test [1], in test [2], in test [4] and in test [3] was “inactive” in each case. Further, the Potency in test [10] was 23.7 µM (active).
On to `O=C(CS)Nc1ccccc1`, for which the Potency entry in test [1], in test [2] and in test [3] was “inactive” in each case.
`O=C1OC2(c3ccccc31)c1cc(I)c(O)c(I)c1Oc1c2cc(I)c(O)c1I`: the Potency entry in test [1], in test [2] and in [3] was “inactive” throughout.
On to `Oc1ccc([C@H]2CNCc3c2ccc(O)c3O)cc1O`, for which the Potency result in [1], in test [2], in test [4], in [3], in test [5] and in test [13] was “inactive” each time. Besides, the Potency result in [7], in [14], in test [8], in test [16] and in [11] was “inactive” in each case.
As for `CCOC(=O)c1ccc(C#Cc2ccc3c(c2)C(C)(C)CCS3)nc1`, the Potency result in [1], in [2] and in test [3] was “inactive” in each case.
As to `CCOC(=O)OC(C)OC1=C(C(=O)Nc2ccccn2)N(C)S(=O)(=O)c2ccccc21` (centres undefined), the Potency entry in test [1], in test [2] and in [3] was “inactive” each time.
On to `Cc1nnc2n1-c1sc(CCc3ccc(CC(C)C)cc3)cc1C(c1ccccc1Cl)=NC2C` (centres undefined), for which the Potency entry in [2] is “inactive”.
`CCC(=O)C(CCN(C)C)(c1ccccc1)c1ccccc1`: the Potency result in [2], in test [17], in test [18] and in test [15] was “inactive” each time.
On to `CN(C)C(=O)Oc1cc(OC(=O)N(C)C)cc(C(O)CNC(C)(C)C)c1` (centres undefined), for which the Potency entry in test [17], in test [18] and in test [9] was “inactive” in each case.
Regarding `C[C@]12Cc3nonc3C[C@@H]1CC[C@@H]1[C@@H]2CC[C@@]2(C)[C@H]1CC[C@]2(C)O`, the Potency entry in test [9] was “inactive”.
Take `CCC(OC(C)=O)C(CC(C)NC)(c1ccccc1)c1ccccc1` (centres undefined): the Potency result in [1] and in test [14] was “inactive” each time. Further, the Potency is 27.6 µM (active) in test [17]; 31 µM (active) in test [18]; 35.9 µM (active) in test [7]; 43.7 µM (active) in test [15]; 43.7 µM (active) in [10]; 39 µM (active) in test [12].
On to `COc1ccc2c(C(=O)c3ccc(Cl)cc3)c(C)n(CC(=O)O)c2c1`, for which the Potency is 21.1 µM (active) in test [6] and 8.41 µM (active) in test [18]. Moreover, the Potency result in test [13], in test [7], in [8], in [15], in [9] and in test [10] was “inactive” each time. The Potency result in test [11] and in [12] was “inactive” throughout.
With `CCOC(=O)N1CCC(n2c(=O)[nH]c3cc(Cl)ccc32)CC1`, the Potency result in [2] and in test [4] was “inactive” each time.
Turning to `Clc1ccccc1C(c1ccccc1)(c1ccccc1)n1ccnc1`, the Potency entry in test [2], in test [4] and in [3] was “inactive” throughout.
Turning to `O[C@@H](COc1cccc2ncccc12)CN1CCN(C2c3ccccc3[C@@H]3[C@H](c4ccccc42)C3(F)F)CC1` (some centres undefined), the Potency in [2] is 12.2 µM (active).
Consider `CC(C)n1nc(-c2cc3cc(O)ccc3[nH]2)c2c(N)ncnc21`, for which the Potency in test [2] and in test [3] was 1.78 µM (active) throughout.
Consider `c1ccc2c(c1)Sc1ccccc1N2CC1CN2CCC1CC2` (centres undefined), for which the Potency result in [1] and in test [14] was “inactive” each time. Also, the Potency is 23.7 µM (active) in test [13]; 13.3 µM (active) in [17]; 27.6 µM (active) in [7]; 26.6 µM (active) in test [15]; 27.3 µM (active) in test [9]; 23.7 µM (active) in test [16]. Moreover, the Potency was 15.5 µM (active) in test [11] and 23.7 µM (active) in test [12].
As to `CC[C@]12CCCN3CCc4c(n(c5ccccc45)C(=O)C1)[C@@H]32`, the Potency entry in [1] is “inactive”. In addition, in test [3], the Potency was 7.08 µM (active).
As for `CC[C@H](O)C(C[C@H](C)N(C)C)(c1ccccc1)c1ccccc1`, the Potency result in [5], in test [13], in test [7], in test [14], in [8] and in test [15] was “inactive” each time. The Potency result in [10] and in test [12] was “inactive” in each case. For the same molecule, the Potency in test [18] is 62.3 µM (active).
Regarding `C[C@H](CN1CCOCC1)C(C(=O)N1CCCC1)(c1ccccc1)c1ccccc1`, the Potency entry in test [5], in test [6], in test [14] and in test [8] was “inactive” in each case.
For the molecule `COc1ccc2c3c1O[C@H]1[C@@H](O)C=C[C@H]4[C@@H](C2)N(C)CC[C@@]341`, the Potency in [17] is 23.8 µM (active); in test [18] it was 33.7 µM (active); in [15] it was 37.8 µM (active); in test [9], 17.4 µM (active); in [10] it was 33.7 µM (active).
With `O=C(O)c1ccc(OCCCOc2ccc(C(=O)O)cc2)cc1`, the Potency entry in test [4] and in test [3] was “inactive” each time.
Consider `CN1CCN(CCC(=O)N2c3ccccc3Sc3ccc(C(F)(F)F)cc32)CC1`, for which the Potency result in [1] and in [3] was “inactive” each time.
Take `CC(=O)SC[C@@H](Cc1ccccc1)C(=O)NCC(=O)OCc1ccccc1`: the Potency result in [4] and in test [3] was “inactive” each time.
For the molecule `O=C(OCC(O)CO)c1ccccc1Nc1ccnc2cc(Cl)ccc12` (centres undefined), the Potency result in [1] and in test [3] was “inactive” in each case.

These data come from PubChem BioAssay (NCATS).
